Experimental data published in the supplement of paper PMC8728848.
The full list was thinned out, with the strongest signals kept by preference.

Legend:
Assay in all cases: glycan array binding signal (z-score within array); higher = stronger binding
Details in all cases: glycan notation: IUPAC condensed, linker removed
[1] = biological target: Fuc(a1-2)Gal(b1-3)GalNAc(a1-3)[Fuc(a1-2)]Gal(b1-4)Glc
Method in brief: (§1)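 The Consortium for Functional Glycomics database supplied 3228 glycan arrays, of which those lacking an available protein sequence were dropped. The binding signal, a within-array Z-score, was averaged across arrays of the same protein sequence and across linkers. Negative scores can be read as non-binding.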

[2] = biological target: Fuc(a1-2)Gal(b1-3)GlcNAc(b1-3)[Gal(b1-4)GlcNAc(b1-6)]Gal(b1-4)Glc
Method in brief: as §1

[3] = biological target: Fuc(a1-2)[Gal(a1-3)]Gal(b1-4)Glc
Method in brief: as §1

[4] = biological target: Fuc(a1-2)[Gal(a1-3)]Gal(b1-4)GlcNAc(b1-2)Man(a1-3)[Fuc(a1-2)[Gal(a1-3)]Gal(b1-4)GlcNAc(b1-2)Man(a1-6)]Man(b1-4)GlcNAc(b1-4)GlcNAc
Method in brief: as §1

[5] = biological target: Fuc(a1-2)[GalNAc(a1-3)]Gal(b1-4)GlcNAc(b1-2)Man(a1-3)[Fuc(a1-2)[GalNAc(a1-3)]Gal(b1-4)GlcNAc(b1-2)Man(a1-6)]Man(b1-4)GlcNAc(b1-4)GlcNAc
Method in brief: as §1

[6] = biological target: Fuc(a1-2)[GalNAc(a1-4)]Gal(b1-4)GlcNAc
Method in brief: as §1

[7] = biological target: Fuc(a1-3)[Gal(b1-4)]GlcNAc(b1-4)Gal(b1-4)[Fuc(a1-3)]GlcNAc(b1-4)Gal(b1-4)[Fuc(a1-3)]GlcNAc
Method in brief: as §1

[8] = biological target: Gal(a1-3)GalNAc
Method in brief: as §1

[9] = biological target: Gal(b1-3)[Fuc(a1-4)]GlcNAc(b1-3)Gal(b1-4)[Fuc(a1-3)]GlcNAc
Method in brief: as §1

[10] = biological target: Gal(b1-3)[Fuc(a1-4)]GlcNAc(b1-6)GalNAc
Method in brief: as §1

[11] = biological target: Gal(b1-3)[Neu5Ac(b2-6)]GalNAc
Method in brief: as §1

[12] = biological target: Gal(b1-4)GlcNAc(b1-3)Gal(b1-4)GlcNAc(b1-2)Man(a1-3)[Gal(b1-4)GlcNAc(b1-3)Gal(b1-4)GlcNAc(b1-2)Man(a1-6)]Man(b1-4)GlcNAc(b1-4)[Fuc(a1-6)]GlcNAc
Method in brief: as §1

[13] = biological target: Gal(b1-4)GlcNAc(b1-3)Gal(b1-4)GlcNAc(b1-2)[Gal(b1-4)GlcNAc(b1-3)Gal(b1-4)GlcNAc(b1-6)]Man(a1-6)[Gal(b1-4)GlcNAc(b1-3)Gal(b1-4)GlcNAc(b1-2)Man(a1-3)]Man(b1-4)GlcNAc(b1-4)[Fuc(a1-6)]GlcNAc
Method in brief: as §1

[14] = biological target: Gal(b1-4)GlcNAc(b1-3)Gal(b1-4)GlcNAc(b1-3)Gal(b1-4)GlcNAc(b1-2)[Gal(b1-4)GlcNAc(b1-3)Gal(b1-4)GlcNAc(b1-3)Gal(b1-4)GlcNAc(b1-6)]Man(a1-6)[Gal(b1-4)GlcNAc(b1-3)Gal(b1-4)GlcNAc(b1-3)Gal(b1-4)GlcNAc(b1-2)Man(a1-3)]Man(b1-4)GlcNAc(b1-4)[Fuc(a1-6)]GlcNAc
Method in brief: as §1

[15] = biological target: Gal(b1-4)GlcNAc(b1-3)Gal(b1-4)GlcNAc(b1-3)Gal(b1-4)GlcNAc(b1-3)Gal(b1-4)GlcNAc(b1-2)Man(a1-3)[Gal(b1-4)GlcNAc(b1-3)Gal(b1-4)GlcNAc(b1-3)Gal(b1-4)GlcNAc(b1-3)Gal(b1-4)GlcNAc(b1-2)Man(a1-6)]Man(b1-4)GlcNAc(b1-4)[Fuc(a1-6)]GlcNAc
Method in brief: as §1

[16] = biological target: Gal(b1-4)GlcNAc(b1-3)Gal(b1-4)GlcNAc(b1-3)Gal(b1-4)GlcNAc(b1-3)Gal(b1-4)GlcNAc(b1-2)[Gal(b1-4)GlcNAc(b1-3)Gal(b1-4)GlcNAc(b1-3)Gal(b1-4)GlcNAc(b1-3)Gal(b1-4)GlcNAc(b1-6)]Man(a1-6)[Gal(b1-4)GlcNAc(b1-3)Gal(b1-4)GlcNAc(b1-3)Gal(b1-4)GlcNAc(b1-3)Gal(b1-4)GlcNAc(b1-2)Man(a1-3)]Man(b1-4)GlcNAc(b1-4)[Fuc(a1-6)]GlcNAc
Method in brief: as §1

[17] = biological target: Gal(b1-4)GlcNAc(b1-3)Gal(b1-4)GlcNAc(b1-3)Gal(b1-4)GlcNAc(b1-3)Gal(b1-4)GlcNAc(b1-3)Gal(b1-4)GlcNAc(b1-2)[Gal(b1-4)GlcNAc(b1-3)Gal(b1-4)GlcNAc(b1-3)Gal(b1-4)GlcNAc(b1-3)Gal(b1-4)GlcNAc(b1-3)Gal(b1-4)GlcNAc(b1-6)]Man(a1-6)[Gal(b1-4)GlcNAc(b1-3)Gal(b1-4)GlcNAc(b1-3)Gal(b1-4)GlcNAc(b1-3)Gal(b1-4)GlcNAc(b1-3)Gal(b1-4)GlcNAc(b1-2)Man(a1-3)]Man(b1-4)GlcNAc(b1-4)[Fuc(a1-6)]GlcNAc
Method in brief: as §1

[18] = biological target: Gal(b1-4)GlcNAc(b1-3)Gal(b1-4)GlcNAc(b1-3)Gal(b1-4)GlcNAc(b1-3)Gal(b1-4)GlcNAc(b1-3)Gal(b1-4)GlcNAc(b1-3)Gal(b1-4)GlcNAc(b1-2)Man(a1-3)[Gal(b1-4)GlcNAc(b1-3)Gal(b1-4)GlcNAc(b1-3)Gal(b1-4)GlcNAc(b1-3)Gal(b1-4)GlcNAc(b1-3)Gal(b1-4)GlcNAc(b1-3)Gal(b1-4)GlcNAc(b1-2)Man(a1-6)]Man(b1-4)GlcNAc(b1-4)GlcNAc
Method in brief: as §1

[19] = biological target: Gal(b1-4)GlcNAc(b1-6)[Gal(b1-3)]GalNAc
Method in brief: as §1

[20] = biological target: GalNAc(a1-3)GalNAc(b1-3)Gal(a1-4)Gal(b1-4)Glc
Method in brief: as §1

B1: Gal 8 (Homo sapiens) (protein)
chain: MLSLNNLQNIIYNPVIPYVGTIPDQLDPGTLIVICGHVPSDADRFQVDLQNGSSVKPRADVAFHFNPRFKRAGCIVCNTLINEKWGREEITYDTPFKREKSFEIVIMVLKDKFQVAVNGKHTLLYGHRIGPEKIDTLGIYGKVNIHSIGFSFSSDLQSTQASSLELTEISRENVPKSGTPQLQTVSPSWDLQGHGSETFCSVLWTRVFLEIAFCRPIGLTVASFQSLPFAARLNTPMGPGRTVVVKGEVNANAKSFNVDLLAGKSKDIALHLNPRLNIKAFVRNSFLQESWGEEERNITSFPFSPGMYFEMIIYCDVREFKVAVNGVHSLEYKHRFKELSSIDTLEINGDIHLLEVRSW
In the case of B1, the “glycan array binding signal (z-score)” value [1] is reported as 0.572, the “glycan array binding signal (z-score)” value [2] is reported as 0.003 and the “glycan array binding signal (z-score)” value [3] is reported as 4.4. The “glycan array binding signal (z-score)” value [4] was 4.31, the “glycan array binding signal (z-score)” value [5] was 5.81 and the “glycan array binding signal (z-score)” value [6] was -0.357. The “glycan array binding signal (z-score)” value [7] was -0.35, the “glycan array binding signal (z-score)” value [8] was -0.387 and the “glycan array binding signal (z-score)” value [9] was -0.39. For the same binder, the “glycan array binding signal (z-score)” value [10] was -0.355, the “glycan array binding signal (z-score)” value [11] was -0.387 and the “glycan array binding signal (z-score)” value [12] was 3.06. The “glycan array binding signal (z-score)” value [13] was 6.42, the “glycan array binding signal (z-score)” value [14] was 6.12 and the “glycan array binding signal (z-score)” value [15] was 3.61. The “glycan array binding signal (z-score)” value [16] was 5.79, the “glycan array binding signal (z-score)” value [17] was 5.3 and the “glycan array binding signal (z-score)” value [18] was 5.33. For the same binder, the “glycan array binding signal (z-score)” value [19] was -0.305 and the “glycan array binding signal (z-score)” value [20] was 0.169.
